Bioassay records: PubChem, National Center for Advancing Translational Sciences (NCATS)
Hits are enriched below; roughly 9.3% of the tested compounds scored in any of these assays.
FMDV inh: blocks foot and mouth disease virus; FMDV antiviral cell-based qHTS; Potency, µM (top dose mostly 57.9 µM), without a hit: at the top dose activity change, negative = inhibition, most hits filed as inhibitors; 1.2% of 410,000 active; AID 1159524; calls by dose curve; tested in HEK293T cells; further: read-out not given here; potency means the concentration at half of the fitted maximal effect; nearly all actives have a fitted effect of over 45% in size
Vaccinia Venus: vaccinia inhibition (Venus reporter). Vaccinia virus Venus reporter expression, fluorescence. Potency, µM (titrated, usually from 36.5 µM), for the others: at the top dose activity change, negative = inhibition, most hits filed as inhibitors. 0.46% of 330,000 active; calls by dose curve; tested in A549 cells; further: potency means the concentration at half of the fitted maximal effect; nearly all actives have a fitted effect of over 30% in size
Sm TGR block: inhibitors of Schistosoma mansoni thioredoxin glutathione reductase. Potency, µM (top dose mostly 114 µM), for the others: at the highest dose activity change, negative = inhibition, actives largely listed as inhibitors. Q962Y6. 3% of 360,000 active. purified TGR, DTNB reduction, TNB absorbance 405 nm; further: potency means the concentration at half of the fitted maximal effect; nearly all actives have a fitted effect of over 60% in size
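Kinetic colorimetric format: TGR-catalysed, NADPH-driven DTNB reduction monitored via TNB absorbance. Enzyme dispensed at 20 nM; compound exposure 15 min at room temperature before reaction start.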
HCMV antiviral: blocks human cytomegalovirus replication | 4.5% of 410,000 active | AID 1259415 | activity change, negative = inhibition, % at 57.5 µM | HFF cells, HCMV-luciferase reporter, 72 h; hits give low values; in the data active means activity change below about -60%; inconclusive means no clear call, values can overlap the other calls; inactive means above about -39%
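Two compound doses tested in HFFs infected with HCMV-luciferase, MOI 1 PFU/cell, 72 h at 37C. Lysate luminescence read with OneGlo; data normalized against buffer-only and 10uM Salinomycin inhibitor controls.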
VACV mCherry inh: vaccinia inhibition (mCherry reporter). Potency, µM (series often up to 36.5 µM), inactives show at the top dose activity change, negative = inhibition, actives largely listed as inhibitors. Vaccinia virus mCherry reporter infection, fluorescence. 0.63% of 310,000 active; calls by dose curve; tested in A549 cells; further: potency means the concentration at half of the fitted maximal effect; nearly all actives have a fitted effect of over 35% in size
HCV inh: HCV inhibition. Huh7.5.1 HCVcc-Cre infection, luciferase reporter, 44 h. Potency, µM (highest dose often 41.8 µM), for the others: at the highest dose activity change, negative = inhibition, usual class: inhibitors. 3.4% of 340,000 active. AID 651820; further: potency means the concentration at half of the fitted maximal effect
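Cells seeded at 1,000/well and cultured 4 h, then compounds added followed by HCVcc-Cre virus (~0.5 moi). After 44 h further culture, luciferase substrate was added, plates held 15 min at room temperature, and luminescence read for 15 sec.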
Numbers without * were called inactive. Unless noted, the call rests on the fitted dose curve; in most records, active means well fitted curve in the direction sought with a large enough effect; inconclusive means small, poorly fitted or top-dose-only effect, or another doubt; inactive means no such curve, though single readings can be large; an effect the other way counts as inactive or inconclusive. On the % scale 0 is the no-effect control and ±100 the full control effect.

How did COc1ccc(C(O)(CCC(C)C)C(CN2CCOCC2)c2ccccc2)cc1 (stereo not given) do in these assays?
FMDV inh: inconclusive; Sm TGR block: -7.0%; HCMV antiviral: inconclusive; HCV inh: inconclusive

Results for COc1ccc(NCc2nnc(SCc3ccc(Cl)cc3)n2-c2ccccc2)cc1 ?
FMDV inh: inconclusive; Vaccinia Venus: -15.5%; Sm TGR block: -17.2%; HCMV antiviral: -31.7; VACV mCherry inh: inactive; HCV inh: 8.91µM*

How did COc1ccc(-c2cc(C(=O)N3CCN(C(c4ccccc4)c4ccccc4)CC3)no2)cc1 do in these assays?
FMDV inh: -13.6%; Sm TGR block: 0.3%; HCMV antiviral: -14.1; HCV inh: 10µM*

Results for Cc1cc(=O)oc2cc(OCC(=O)N3CCN(c4ccc(F)cc4)CC3)ccc12 ?
FMDV inh: -23.0%; Sm TGR block: -14.4%; HCMV antiviral: -29.8; HCV inh: -11.1%

How did Cc1cccc(NC(=S)NCC23C=CC(O2)C2C(=O)N(c4ccc(Cl)cc4)C(=O)C23)c1 (stereo not given) do in these assays?
FMDV inh: -19.3%; Vaccinia Venus: -22.2%; Sm TGR block: 3.16µM*; HCMV antiviral: -25.2; VACV mCherry inh: inactive; HCV inh: -6.2%

How did CC1=C(C(N)=O)C(c2ccc(F)cc2)n2nc(-c3ccc(N(C)C)cc3)nc2N1 (stereo not given) do in these assays?
FMDV inh: -2.8%; Vaccinia Venus: -7.7%; Sm TGR block: -7.3%; HCMV antiviral: 5.1; VACV mCherry inh: 1.3%

Results for O=C(O)Cn1cc(/C=C2\C(=O)NC(=O)N(c3ccc(Cl)cc3)C2=O)c2ccccc21 ?
FMDV inh: -4.1%; Sm TGR block: -26.3%; HCMV antiviral: 31.8; HCV inh: 17.6%

What do the screens show for `Cc1cc(C)c(NC(=O)Cc2csc(C)n2)c(Cl)c1`?
FMDV inh: 5.4%; Vaccinia Venus: -11.8%; Sm TGR block: 1.6%; HCMV antiviral: -60.8*; VACV mCherry inh: 3.0%

How did CCN1C(=O)[C@H]2[C@@H](c3ccc(-c4ccc(Cl)c(Cl)c4)c(OC)c3)N[C@@](C)(C(=O)OC)[C@H]2C1=O do in these assays?
FMDV inh: inconclusive; Vaccinia Venus: inconclusive; Sm TGR block: 39.8µM*; HCMV antiviral: -10.5; VACV mCherry inh: -18.6%; HCV inh: -17.5%

What do the screens show for `O=C(Nc1ncccn1)c1ccc([N+](=O)[O-])cc1[N+](=O)[O-]`?
FMDV inh: -12.7%; HCMV antiviral: -16.2; HCV inh: 17.9%

What do the screens show for `CS(=O)(=O)N(CC(=O)N1CCCC1)Cc1ccc(Cl)c(Cl)c1`?
FMDV inh: 2.3%; Sm TGR block: -13.4%; HCMV antiviral: 7.1; HCV inh: 7.9%

Results for Cc1cc(=O)oc2cc(OCC(=O)NC(Cc3c[nH]c4ccc(O)cc34)C(=O)O)c(Cl)cc12 (stereo not given) ?
FMDV inh: -19.7%; Vaccinia Venus: -2.9%; Sm TGR block: -4.9%; HCMV antiviral: -28.5; VACV mCherry inh: -2.7%; HCV inh: -9.8%

How did O=C(Cn1c(=O)n(Cc2ccco2)c(=O)c2c3c(sc21)CCCCC3)Nc1ccccc1 do in these assays?
FMDV inh: -1.5%; Vaccinia Venus: -7.2%; Sm TGR block: 10µM*; HCMV antiviral: -14.7; VACV mCherry inh: inactive; HCV inh: -18.4%

Results for COc1cc(/C=N/NC(=O)c2ccncc2)ccc1OC(=O)c1cccc(Br)c1 ?
FMDV inh: -13.7%; Vaccinia Venus: -10.1%; Sm TGR block: -10.4%; HCMV antiviral: 31.7; VACV mCherry inh: -6.3%; HCV inh: -6.1%

What do the screens show for `COc1cc(C(=O)Nc2cc(-c3cn4cccnc4n3)ccc2C)cc(OC)c1OC`?
FMDV inh: -2.1%; Vaccinia Venus: -4.0%; Sm TGR block: 16.0%; HCMV antiviral: 11.6; VACV mCherry inh: -5.0%; HCV inh: -28.1%

How did CCSc1nnc([C@@H](NC(=O)OC(C)(C)C)C(C)C)o1 do in these assays?
FMDV inh: -9.5%; Vaccinia Venus: -19.0%; Sm TGR block: 0.1%; HCMV antiviral: -0.8; VACV mCherry inh: inactive; HCV inh: 5.6%

Results for Cc1cc(-c2ccc(S(=O)(=O)Nc3ccc(Cl)cc3)cc2)on1 ?
FMDV inh: 17.4%; Vaccinia Venus: -26.6%; Sm TGR block: 9.5%; HCMV antiviral: 0.0; VACV mCherry inh: -5.3%

What do the screens show for `COc1ccc(Cl)c(Cn2c(NCc3ccco3)nc3c2c(=O)n(C)c(=O)n3C)c1`?
FMDV inh: inconclusive; Vaccinia Venus: -26.2%; Sm TGR block: 50.1µM*; HCMV antiviral: -6.5; HCV inh: inconclusive

What do the screens show for `CC(C(=O)NC1C(=O)N2C(C(=O)O)=C(CSc3nnnn3C)CSC12)n1cc(Cl)cn1` (stereo not given)?
FMDV inh: -4.1%; Vaccinia Venus: 2.2%; Sm TGR block: inconclusive; HCMV antiviral: 4.9; VACV mCherry inh: -2.5%; HCV inh: 3.9%

Results for NC(CCc1ccccc1)c1csc(NC(=O)Nc2cccc(C(F)(F)F)c2)n1 (stereo not given) ?
FMDV inh: -23.3%; Vaccinia Venus: inconclusive; HCMV antiviral: -98.1*; VACV mCherry inh: inconclusive

Results for CCN1CCCC1CNC(=O)c1ccc2c(c1)NC(=O)/C(=C\c1ccc(C)cc1)S2 (stereo not given) ?
FMDV inh: -3.2%; Sm TGR block: -11.0%; HCMV antiviral: -37.4; HCV inh: 6.31µM*

How did COc1ccc([N+](=O)[O-])cc1NC(=O)c1csc(C)c1 do in these assays?
FMDV inh: 17.1%; Sm TGR block: 2.9%; HCMV antiviral: 71.2; HCV inh: inconclusive

What do the screens show for `Cc1ccc(-c2ccc(CCC(=O)O)n2-c2cccc(O)c2)cc1`?
FMDV inh: 47.4%; Vaccinia Venus: 1.8%; Sm TGR block: 14.1µM*; HCMV antiviral: 36.0; VACV mCherry inh: -8.1%; HCV inh: 13.9%

Results for CCOc1ccc(N2CC(C(=O)N3CCc4ccccc4C3)CC2=O)cc1 (stereo not given) ?
FMDV inh: 2.0%; Vaccinia Venus: 8.1%; Sm TGR block: 1.4%; HCMV antiviral: -27.4; HCV inh: -17.9%

What do the screens show for `COc1ccccc1N1CCN(C(CNS(=O)(=O)c2ccc(C)cc2)c2cccnc2)CC1` (stereo not given)?
FMDV inh: inconclusive; Vaccinia Venus: -20.2%; Sm TGR block: -16.4%; HCMV antiviral: -1.7; VACV mCherry inh: -27.5%; HCV inh: -27.9%
